Rows were chosen to be rich in hits. Some 2.2% of all compounds tested hit in one or more screens of this group.
GLP1R inv ag: GLP-1 receptor (human) inverse agonism; Potency, µM (doses to about 38.3 µM), for the others: at the highest dose activity change, negative = inhibition, most hits filed as inhibitors; P43220; HEK293 GLP-1R CRE-luciferase, luminescence, 24 h; GLP-1R form is constitutively active; actives 1.6% (n = 410,000); also: potency is read from the fitted curve at half-maximal effect; % is scaled to controls: 0 for no effect and ±100 for the full control effect; nearly all actives have a fitted effect of over 55% in size
Target sequence (P43220 whole entry, looked up): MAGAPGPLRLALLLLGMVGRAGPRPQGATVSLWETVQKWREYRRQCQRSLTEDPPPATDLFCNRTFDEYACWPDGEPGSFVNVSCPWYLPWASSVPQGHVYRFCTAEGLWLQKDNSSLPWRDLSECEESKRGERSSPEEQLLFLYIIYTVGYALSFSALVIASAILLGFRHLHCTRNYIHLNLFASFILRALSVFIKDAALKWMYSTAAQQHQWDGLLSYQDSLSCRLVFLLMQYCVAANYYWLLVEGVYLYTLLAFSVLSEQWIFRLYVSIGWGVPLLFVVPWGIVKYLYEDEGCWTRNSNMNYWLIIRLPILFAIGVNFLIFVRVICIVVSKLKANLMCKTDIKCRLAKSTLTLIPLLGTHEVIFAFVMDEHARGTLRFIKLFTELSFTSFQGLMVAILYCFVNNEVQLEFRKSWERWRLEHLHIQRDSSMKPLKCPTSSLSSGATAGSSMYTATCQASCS
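Seeding at 200 cells/uL, 12 h culture, 24 hr compound treatment, then luciferase reagent and a luminescence read; cells are HEK293 stably expressing a constitutively active GLP-1R plus cAMP-responsive luciferase.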
uPA generation: inhibitors of cell surface uPA generation | cell surface uPA generation assay, qHTS | Potency, µM (series often up to 38.3 µM), without a hit: at the top dose activity change, negative = inhibition, most hits filed as inhibitors | actives 0.31% (n = 330,000) | AID 540303; active = well fitted inhibition curve with a large enough effect; inconclusive = small, poorly fitted or top-dose-only effect; inactive = no such curve, though single readings can be large or run the other way; tested in mouse RAW 264.7 cells; also: potency is read from the fitted curve at half-maximal effect; % is scaled to controls: 0 for no effect and ±100 for the full control effect; nearly all actives have a fitted effect of over 55% in size
GLP-1R agonist: agonists of human GLP-1 receptor | P43220 | HEK293 GLP-1R CRE-luciferase, luminescence, 4-6 h; cells express a hypersensitive GLP-1R form | Potency, µM (top dose mostly 45.6 µM), without a hit: at the top dose activation, actives largely listed as activators | actives 0.007% (n = 380,000) | AID 624172; also: potency is read from the fitted curve at half-maximal effect; % of control where 0% means no effect
CCT chaperon mod: changes cytosolic chaperonin activity. purified chaperonin ATPase assay, HTRF ADP detection, 30 min. activity change, % (test concentration not listed), hits read low. actives 0.3% (n = 360,000); in the data active = activity change below about -30%; also: % is scaled to controls: 0 for no effect and ±100 for the full control effect
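TRiC (40 or 20 nM final, by batch activity) in 30 mM Tris pH 7.4, 100 mM KCl, 5 mM MgCl2, 1 mM DTT was treated with compound at 76 uM single dose, then 10 uM ATP, 30 min at 37 °C. ADP was read by HTRF Transcreener.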
MmCpn inh: M. maripaludis TRiC chaperonin inhibition | purified Mm-Cpn ATPase, ADP Transcreener TR-FRET | Potency, µM (highest dose often 76.9 µM), for inactives: at the top dose activity, negative = inhibition, most hits filed as inhibitors | actives 0.031% (n = 330,000); also: potency is read from the fitted curve at half-maximal effect; % is scaled to controls: 0 for no effect and ±100 for the full control effect; nearly all actives have a fitted effect of over 80% in size
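ATP (10 uM final) was added to archaeal chaperonin (25 nM final) after 10 min exposure to test compound at 37°C; after 30 min further incubation, ADP was detected by competitive TR-FRET.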
GLP1R cytotox: cytotoxic in the GLP-1 receptor inverse agonist counter-screen. HEK293 cAMP-luciferase reporter cells, luminescence, 24 h. Potency, µM (doses to about 38.3 µM), inactives show top-dose activity change, negative = inhibition, usual class: inhibitors. actives 0.13% (n = 410,000). AID 624418;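 also: loss of luciferase light is scored as toxicity; potency is read from the fitted curve at half-maximal effect; % is scaled to controls: 0 for no effect and ±100 for the full control effect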
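1536-well qHTS counterscreen of the MLSMR; 200 cells/uL, 12 h pre-incubation, 23 nL cpd, 24 h at 37 deg C 5% CO2, luciferase detection reagent, 12 min RT, luminescence. Inhibition = undesired.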
An asterisk follows results filed as active; ? = inconclusive; . = not tested or not shown; ! = a repeat was not active. Unless noted, calls follow the shape of the dose curve; as a rule, active = well fitted curve in the direction sought with a large enough effect; inconclusive = small, poorly fitted or top-dose-only effect, or another doubt; inactive = no such curve, though single readings can be large; an effect the other way counts as inactive or inconclusive.

SMILES	GLP1R inv ag	uPA generation	GLP-1R agonist	CCT chaperon mod	MmCpn inh	GLP1R cytotox
O=C1/C(=C/c2cccc(Br)c2)SC(=S)N1CCC(=O)N(CCO)c1ccccc1	11.2µM*	-22.1%	-0.5%	-0.5	-0.5%	15.9%
CCCCNC(=O)C[C@@H]1C[C@@]2(C(=O)OCC)CCCC=C2N(CCc2ccc(OC)c(OC)c2)C1=O	0.9%	.	.	.	.	-7.8%
CCOC(=O)COc1cccc2c(=O)n(CC(=O)NCc3ccc(F)cc3)ccc12	-57.1%	0.0562µM*	-2.1%	-0.7	-0.6%	-31.1%
Cc1c(C(=O)NCc2ccc(F)cc2)c(-c2ccccc2)nn1-c1ccccc1	5.01µM*	6.3%	4.9%	-5.9	-0.2%	1.7%
CCOc1ccccc1NC(=O)CNC(=O)CNC(=O)Cc1ccccc1	-3.4%	4.2%	3.1%	-1.8	1.4%	2.0%
COc1ccc(NC(=O)CCOc2ccc(C)cc2)cc1S(=O)(=O)N1CCCCC1	7.08µM*	1.8%	-3.5%	-1.0	-0.6%	-27.0%
Cc1ccc(C)c(N2CCN(S(=O)(=O)c3c(C(=O)N4CCC(C)CC4)c(C)n(C)c3C)CC2)c1	?	.	.	.	.	-24.0%
COc1ccc(S(=O)(=O)N(C)C)cc1NCC(=O)Nc1cccc2ccccc12	-17.5%	-1.2%	7.4%	0.1	.	-13.2%
Cc1cc(C)cc(N2CCn3c2nc2c3c(=O)n(Cc3ccc(Cl)cc3)c(=O)n2C)c1	5.8%	.	.	.	.	-0.9%
C=CCc1cc(Cl)ccc1OCCOCCNCCOC	?	-4.3%	3.9%	1.7	-0.4%	?
Cc1ccc(C(=O)O)cc1Nc1nc2ccccc2n2nnnc12	34.6%	.	.	.	.	1.5%
CO/N=C(\C(=O)N[C@@H]1C(=O)N2C(C(=O)[O-])=C(C[n+]3cccc4c3CCC4)CS[C@H]12)c1csc(N)n1	.	.	-0.1%	.	.	.
O=C(Nc1ccc(S(=O)(=O)NC2=NCCCCC2)cc1)c1ccc([N+](=O)[O-])s1	?	10µM*	-6.4%	-3.1	1.3%	?
CC(C)CSc1ccccc1NC(=O)c1sc2nc(-c3ccncc3)ccc2c1N	5.0%	.	25.0%	.	.	34.9%
CCOC(=O)c1ccc(NC(=O)CSc2nc3ccccc3c(=O)n2CCNC(C)=O)cc1	0.9%	.	.	.	.	8.6%
COc1ccc(C)cc1NC(=O)Nc1cccc(-c2noc(C)n2)c1	?	.	-1.0%	.	.	-17.6%
O=C(O)[C@H](Cc1ccccc1)NC(=O)C(c1ccccc1)(c1ccccc1)c1ccccc1	10µM*	4.8%	-4.2%	0.3	.	0.4%
Cc1ccc(NC(=S)NCCSc2ccc(Cl)cc2)cc1	?	4.1%	9.2%	1.0	4.3%	?
CCN1/C(=C/c2ccc3cc(C)ccc3[n+]2CC)Sc2cc(C)ccc21	13.9%	1µM*	-7.0%	-1.5	-15.5%	?
Cc1ccc(-n2ncc3c(N4CCCCCC4)ncnc32)cc1Cl	?	.	.	.	.	1.8%
CC(=O)O[C@H]1[C@@H](O)[C@H](O)[C@H](Oc2c(O)c(C)c3c4c2[C@@H](C)CC[C@@H]4[C@@H](C)C[C@H]3C=C(C)C)O[C@H]1C	11.2µM*	-7.5%	-1.6%	0.7	0.5%	?
CC1=C(C(=O)OC2CCCC2)C(c2coc3ccccc3c2=O)C2=C(CC(C)(C)CC2=O)N1 (stereo not drawn)	2.51µM*	2.1%	14.8%	0.0	1.0%	-8.3%
O=c1c(-c2c(O)cc(O)c3c2O[C@H](c2ccc(O)cc2)CC3)c(-c2ccc(O)cc2)oc2cc(O)cc(O)c12	-8.8%	24.0%	0.8%	-2.4	35.5µM*	4.0%
CCOC(=O)N1CCN(CCC(=O)Nc2cccc(Br)c2)CC1	?	5.9%	-4.9%	-95.6*!	-2.5%	-17.1%
Cc1ccc(Sc2c(O)c3ccccc3n(C)c2=O)cc1	0.5%	7.3%	-2.6%	0.0	-19.1%	-7.7%
